The source made the active and inactive calls. Where a call stands in place of a potency, no number is given. The call rests on the fitted dose curve.
These compounds were tested against Gonadotropin-releasing hormone receptor (Homo sapiens) (UniProt P30968) (assay: Human gonadotropin-releasing hormone receptor (GnRHR) small molecule agonists, calcium flux assay in GnRHR-HEK293 cells (AID 1920063; further: nearly all actives have a fitted effect of over 35% in size)). Conditions: calcium flux fluorescence, agonist mode; series mostly up to 57.6 µM.
Sequence of Gonadotropin-releasing hormone receptor (Homo sapiens) (P30968 whole entry, looked up): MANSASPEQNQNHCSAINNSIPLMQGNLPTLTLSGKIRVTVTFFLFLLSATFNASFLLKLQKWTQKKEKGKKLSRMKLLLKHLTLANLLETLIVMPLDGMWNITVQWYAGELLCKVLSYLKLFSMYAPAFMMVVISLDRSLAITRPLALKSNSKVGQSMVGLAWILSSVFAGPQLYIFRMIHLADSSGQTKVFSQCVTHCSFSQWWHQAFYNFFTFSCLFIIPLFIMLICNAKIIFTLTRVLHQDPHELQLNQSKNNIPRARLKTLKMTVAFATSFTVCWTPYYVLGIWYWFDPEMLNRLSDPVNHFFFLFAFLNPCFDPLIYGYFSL
Description: National Center for Advancing Translational Sciences [NCATS]
Division of Preclinical Innovation [DPI]
U.S. Environmental Protection Agency [EPA]
National Institutes of Environmental Health Sciences [NIEHS]
National Toxicology Program [NTP]
U.S. Food and Drug Administration [FDA]
Gonadotropin-releasing hormone receptor (GnRHR) is a G-protein-coupled receptor (GPCR) and acts (through phospholipase C) to increase intracellular inositol trisphosphate and then release intracellular calcium stores. Cell-based GnRHR-Hek293 calcium influx assay is using HEK293 cells that have been genetically engineered to express the human GnRHR, which activity can be measured by calcium signaling. A compound/drug can activate (agonist) GnRHR that can be monitored by levels of intracellular calcium.
GnRHR-HEK293 cells developed by Codex Corp contain human GnRHR reporter gene, which was stably integrated into HEK 293 cells. The compound activation can be detected by fluorescence intensity via calcium flux assay. This cell line has been used to screen the Tox21 10K compound library to identify GnRHR agonists.
GnRHR-Hek293 cells were dispensed at 1500cells/4uL/well in 1536-well black wall/clear bottom plates using a multidrop dispenser. After the assay plates were incubated at a 37 C/5% CO2 incubator for 18 hours, 4 uL of Calcium Dye Solution was added to each well. The plates were incubated at 37 C for 1 hour. For agonist mode, 23 nL of compounds dissolved in DMSO, positive controls or DMSO only was transferred to the assay plate by a pin tool station. The fluorescence intensity in the plates was measured using FDSS 7000EX kinetic plate reader with a filter set of Ex/Em=480/540 for 3 min at 1 sec intervals. Each test compound was measured at 15 concentrations and in triplicates.
In the case of `CCc1nc(N)nc(N)c1-c1ccc(Cl)cc1`, the Potency is reported as 39.5 µM (active).
`CC1=C(/C=C/C(C)=C/C=C/C(C)=C/C(=O)O)C(C)(C)CCC1` was tested, and the Potency was “inactive”.
With `C[C@](N)(Cc1ccc(O)c(O)c1)C(=O)O` the Potency was “inactive”.
For `Oc1ccccc1`, the Potency was “inactive”.
In the case of `CCCCCCCCCCCCc1ccccc1O`, the Potency is reported as “inactive”.
With `Nc1nc2ncc(CNc3ccc(C(=O)N[C@@H](CCC(=O)O)C(=O)O)cc3)nc2c(=O)[nH]1` the Potency was “inactive”.
For `CCOC(=O)CC(=O)OCC`, the Potency was “inactive”.
For `CCCCCCCCCCCCO`, the Potency was “inactive”.
In the case of `CC(C)c1ccc(C(C)C)cc1`, the Potency is reported as “inactive”.
With `O=C(OCc1ccccc1)c1ccccc1O` the Potency was “inactive”.
In the case of `O=C1O[C@H]([C@H](O)CO)C(O)=C1O`, the Potency is reported as “inactive”.
For `COc1c(Cl)c(Cl)c(Cl)c(Cl)c1Cl`, the Potency was “inactive”.
In the case of `C=C(C)C1CC=C(C)CC1` (stereo not given), the Potency is reported as “inactive”.
For `O=C1CCCCCN1`, the Potency was “inactive”.
In the case of `C=CCCCCCCCCCC`, the Potency is reported as “inactive”.
For `C/C=C/C=C/C(=O)O`, the Potency was “inactive”.
`CCCCCCCCC` was tested, and the Potency was “inactive”.
For `C[C@]12C=CC(=O)C=C1CC[C@@H]1[C@@H]2[C@@H](O)C[C@@]2(C)[C@H]1CC[C@]2(O)C(=O)CO`, the Potency was “inactive”.
In the case of `CCCCN(CCCC)CCCC`, the Potency is reported as “inactive”.
`Nc1cccc(C(F)(F)F)c1` was tested, and the Potency was “inactive”.
For `C=CC(C)(C)C`, the Potency was “inactive”.
With `CC(O)CN(CCN(CC(C)O)CC(C)O)CC(C)O` (stereo not given) the Potency was “inactive”.
With `CC(=O)O[C@]1(C(C)=O)CC[C@H]2[C@@H]3C[C@H](C)C4=CC(=O)CC[C@]4(C)[C@H]3CC[C@@]21C` the Potency was “inactive”.
With `OC[C@@H](O)[C@H](O)[C@H](O)[C@@H](O)CO` the Potency was “inactive”.
With `CC(=O)CC/C=C(\C)CCC=C(C)C` the Potency was “inactive”.
In the case of `CC1CCC2CC1C2(C)C` (stereo not given), the Potency is reported as “inactive”.
For `C=CCOC(=O)CC(C)C`, the Potency was “inactive”.
In the case of `Clc1ccccn1`, the Potency is reported as “inactive”.
`C=CC(=O)OCCOCCOCCOCCOC(=O)C=C` was tested, and the Potency was “inactive”.
With `CC(C)(C)C1CCC(O)CC1` (stereo not given) the Potency was “inactive”.
In the case of `CC1=CCC2CC1C2(C)C` (stereo not given), the Potency is reported as “inactive”.
In the case of `O=c1ccc2ccccc2o1`, the Potency is reported as “inactive”.
`O=[N+]([O-])c1cc(C(F)(F)F)ccc1Cl` was tested, and the Potency was “inactive”.
`COC(=O)/C=C\C(=O)OC` was tested, and the Potency was “inactive”.
For `CCC(Cc1c(I)cc(I)c(N)c1I)C(=O)O` (stereo not given), the Potency was “inactive”.
`C[Si](C)(C)O[Si](C)(C)C` was tested, and the Potency was “inactive”.
In the case of `NC1CCCCC1`, the Potency is reported as “inactive”.
`CCO[Si](CCC#N)(OCC)OCC` was tested, and the Potency was “inactive”.
`C=C(C)C(=O)OCC(CC)(COC(=O)C(=C)C)COC(=O)C(=C)C` was tested, and the Potency was “inactive”.
In the case of `CCC(=O)O`, the Potency is reported as “inactive”.
Potency means the concentration at half of the fitted maximal effect.
